Measurements reported in PubChem BioAssay (EPA / NIEHS).
The source made the active and inactive calls. The calls were made as follows: active = hit-call score of the fitted dose curve at least 0.9, where 1 is the maximum; inactive = score below 0.9.

Experiment: CEETOX_H295R_OHPROG: CeeTox H295R High-throughput Steroidogenesis Assay for OH-Progesterone (OHPROG) (AID 2283435)
Settings: actives raise or lower the signal
Protocol: CEETOX_H295R is a cell-based, multiplexed-readout assay that uses H295R, a human adrenal gland cell line, with measurements taken at 48 hours after chemical dosing in a 96-well plate.CEETOX_H295R_OHPROG is one of 23 assay component(s) measured or calculated from the CEETOX_H295R assay. It is designed to make measurements of hormone induction, a form of inducible reporter, as detected with absorbance signals by HPLC-MS-MS technology.Data from the assay component CEETOX_H295R_OHPROG was analyzed into 1 assay endpoint. This assay endpoint, CEETOX_H295R_OHPROG, was analyzed with bidirectional fitting relative to DMSO as the negative control and baseline of activity. Using a type of inducible reporter, gain or loss-of-signal activity using HPLC-MS-MS was used to understand synthesis of 17alpha-hydroxyprogesterone in H295R cell line at 48hr of chemical exposure. To generalize the intended target to other relatable targets, this assay endpoint is annotated to the steroid hormone intended target family, where the subfamily is progestagens.
Cell culture and media preparation procedures were conducted in accordance with OECD Test No. 456 guidelines, with minor modifications. H295R cells (ATCC CRL-2128) were expanded for 5 passages and frozen in batches in liquid nitrogen. Prior to the steroidogenesis assay, H295R cells were thawed and passed at least 4 times. The maximum passage was 10. Cells were maintained in a 1:1 mixture of DMEM/F12 supplemented with 5ml/L ITS+ Premix (BD Bioscience) and 12.5 ml/L Nu-Serum (BD Bioscience). After seeding cells into 96-well plates at 50-60% confluency, cells were allowed to adhere overnight. Prior to chemical testing, culture medium was replaced with 175 uL medium containing 10 uM forskolin to stimulate steroidogenesis for 48 hours. Following prestimulation, forskolin medium was replaced with medium containing test chemical solubilized in DMSO (ensuring a final concentration of 0.1% DMSO). Test chemicals were incubated for 48 hours, then the medium was removed and split into 2 vials containing approximately 75uL each, and stored at -80 C prior to hormone analysis. For steroid quantification, media samples were shipped to OpAns, LLC (Durham, NC) on dry ice, and samples were thawed to room temperature prior to liquid-liquid extraction. Steroid hormones were extracted from media samples using methyl tertbutyl ether (MTBE). An extra derivatization with dansyl chloride was included for estrogen (estrone and estradiol) detection only. Steroid hormones were separated by HPLC, eluted using a reverse phase C18 gradient with electrospray positive ionization, followed by quantification by tandem mass spectrometry (MS/MS). Data were acquired on a MassHunter Workstation Acquisition version B03.01 (Agilent Technologies, Inc.) and processed using MassHunter Quantitative Analysis for QQQ. Accuracy was determined for each hormone analyte from 3 standards to determine upper and lower limits of quantification (ULOQ and LLOQ, respectively) using a 7-point standard curve. Precision and accuracy of the extraction and quantification methods were calculated as the percent relative standard deviation (%RSD) of the spiked standards and percent spiked standard recovered, respectively. […] Test medium was removed following chemical exposure, and cell viability was evaluated in the same wells by MTT. MTT procedures were as follows: after removal of test medium, 500 uL of 0.5 mg/ml of 3-[4,5-dimethylthiazol-2-y]2,5-diphenyltetrazoliumbromide solution was added to the cells. Following a 4-hour incubation at 37 C and 5% CO2 to allow formazan-crystal formation, the MTT solution was removed and blue formazan salt crystals were solubilized using 500uL anhydrous isopropanol with shaking for 20 minutes. Absorbance was read at 570 and 650nm using a Packard Fusion microplate reader. Background correction of absorbance units was used to determine percent change relative to controls. […]

SMILES	AC50	outcome
c1ccc2c(c1)-c1cccc3c1c-2cc1ccccc13	3.71 µM (active)	
CCCCCCCC1CCC(=O)O1 (configuration not stated)		inactive
CCCCC(CC)C(=O)OCCOCCOCCOC(=O)C(CC)CCCC (configuration not stated)		inactive
CCOc1ccc2[nH]cc(C(=O)NCc3ccccc3)c(=O)c2n1	68.1 µM (active)	
CCN(CC)C(=S)SSC(=S)N(CC)CC		inactive
COc1cc2c(c(OC)c1OC)-c1ccc(OC)c(=O)cc1[C@@H](NC(C)=O)CC2		inactive
CCCCCCCCCCCCCCO		inactive
C=CCc1cc(S(=O)(=O)c2ccc(O)c(CC=C)c2)ccc1O	0.165 µM (active)	
C[C@@H](Oc1ccc(CNC(=O)c2cccnc2Oc2ccc3c(c2)OCO3)c(F)c1)C(=O)O		inactive
CCCOc1ccc(S(=O)(=O)N2CCN(CC)CC2)cc1-c1nc2c(CC)n(Cc3ccccn3)nc2c(=O)[nH]1		inactive
CC(C)c1nnc2ccc(-c3ocnc3-c3cc(F)ccc3F)cn12		inactive
CCCCCCCCN(C)C		inactive
CC[C@H](C)C(=O)O[C@H]1C[C@H](O)C=C2C=C[C@H](C)[C@H](CC[C@@H](O)C[C@@H](O)CC(=O)O)[C@H]21	5.55 µM (active)	
C[C@]12C=CC(=O)C=C1CC[C@H]1[C@@H]3C[C@@H](O)[C@](O)(C(=O)CO)[C@@]3(C)C[C@H](O)[C@@]12F		inactive
Nc1ccn([C@@H]2O[C@H](CO)[C@@H](O)[C@@H]2O)c(=O)n1		inactive
CCn1nc(C)c2c1C(=O)NCC(c1ccc(O)cc1)=N2	2.63 µM (active)	
OCc1c[nH]c2ccccc12	15.8 µM (active)	
